From PubChem
HP1b chromo inh: HTS for Inhibitors of HP1-beta Chromodomain Interactions with Methylated Histone Tails | Chromobox protein homolog 1 (Homo sapiens), P83916 | AlphaScreen HP1-beta / biotin-H3K9me3 peptide binding | Potency, µM (highest dose often 114 µM), for the others: at the top dose activity change, negative = inhibition, actives largely listed as inhibitors | 390,000 compounds, 0.56% hits | AID 540317, 2011; also: potency is read from the fitted curve at half-maximal effect; nearly all actives have a fitted effect of over 70% in size
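Compound inhibition of the preformed complex between 50 nM HP1-beta and 50 nM biotinylated H3K9me3 peptide was read by AlphaScreen. Buffer was PBS pH 7.4 with 0.01% Tween-20. Incubations ran 30 min at room temperature, with 10 ug/mL donor/acceptor beads.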
G9a inh: qHTS Assay for Inhibitors of Histone Lysine Methyltransferase G9a | Potency, µM (series often up to 102 µM), without a hit: at the highest dose activity, negative = inhibition, most hits filed as inhibitors | AID 504332, 2011 | Histone-lysine N-methyltransferase EHMT2 (Homo sapiens), Q96KQ7 | 350,000 compounds, 8.8% hits | G9a H3K9 monomethylation, AlphaScreen, 2 h; also: potency is read from the fitted curve at half-maximal effect; % is scaled to controls: 0 for no effect and ±100 for the full control effect; nearly all actives have a fitted effect of over 75% in size
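G9a (20 nM) was preincubated 15 min with compound, then reacted 2 h at room temperature with 500 nM biotin-H3K9 peptide and 20 µM SAM. Monomethyl-H3K9 detected by AlphaScreen using anti-H3K9me1 antibody.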
JMJD2A Tudor inh: qHTS Assay for Inhibitors of JMJD2A-Tudor Domain. Lysine-specific demethylase 4A (Homo sapiens), O75164. AlphaScreen JMJD2A-Tudor / H3K4me3 peptide binding. Potency, µM (series often up to 114 µM), without a hit: top-dose activity change, negative = inhibition, actives largely listed as inhibitors. 390,000 compounds, 4.4% hits. AID 504339, 2011; also: potency is read from the fitted curve at half-maximal effect; % is scaled to controls: 0 for no effect and ±100 for the full control effect; nearly all actives have a fitted effect of over 50% in size
PI5P4K alpha inh: qHTS for Inhibitors of phosphatidylinositol 5-phosphate 4-kinase (PI5P4K); Phosphatidylinositol 5-phosphate 4-kinase type-2 alpha (Homo sapiens), P48426; PI5P4Kalpha enzyme, ADP-Glo luminescence, 60 min; stronger effect = lower value; max response, %; 330,000 compounds, 1.2% hits; AID 652105, 2013; active = max response of -50% or lower; inconclusive = between -30% and -50%; inactive = -30% or higher; also: value at the top dose of about 77 µM; % is scaled to controls: 0 for no effect and ±100 for the full control effect
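ADP-Glo luminescence end-point read after a 60 min room-temperature kinase reaction of PI5P4Kalpha plus substrate, initiated with ATP at 5 microM final. Buffer: 0.038 M HEPES pH 7.4, EGTA, 0.1% CHAPS, 5% DMSO.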
BAZ2B block: qHTS Assay for Inhibitors of BAZ2B; AID 504333, 2011; Bromodomain adjacent to zinc finger domain protein 2B (Homo sapiens), Q9UIF8; 360,000 compounds, 4.4% hits; AlphaScreen BAZ2B-H3K14Ac peptide displacement; Potency, µM (doses to about 114 µM), without a hit: at the highest dose activity change, negative = inhibition, actives largely listed as inhibitors; also: potency is read from the fitted curve at half-maximal effect; % is scaled to controls: 0 for no effect and ±100 for the full control effect; nearly all actives have a fitted effect of over 60% in size
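Multi-concentration screen (max 110 uM) measuring displacement of acetylated histone H3 peptide from BAZ2B by AlphaScreen, using 50 nM protein, 50 nM peptide and 10 ug/mL streptavidin donor plus Ni-chelate acceptor beads.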
L3MBTL1 block: qHTS Assay for the Inhibitors of L3MBTL1; Lethal(3)malignant brain tumor-like protein 1 (Homo sapiens), Q9Y468; AlphaScreen L3MBTL1–H3K9me1 peptide binding; Potency, µM (series often up to 57.1 µM), for inactives: at the highest dose activity, negative = inhibition, actives largely listed as inhibitors; 230,000 compounds, 0.66% hits; AID 485360, 2010; also: potency is read from the fitted curve at half-maximal effect; % is scaled to controls: 0 for no effect and ±100 for the full control effect; nearly all actives have a fitted effect of over 60% in size
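First, the protein-peptide complex forms for 30 min at room temperature (L3MBTL1 50 nM, biotinylated H3K9me1 peptide 75 nM). Next, compounds are pin-transferred and incubated 30 min. Finally, AlphaScreen beads are added and read after 30 min.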
* hit, by the source's call; ? = inconclusive; · = not tested or not shown; [ ] = another dose, or the depositor's remark. Compounds with a hit are over-represented: about 11% of the library has one in this group of screens. Unless noted, calls follow the shape of the dose curve; as a rule, active = well fitted inhibition curve with a large enough effect; inconclusive = small, poorly fitted or top-dose-only effect; inactive = no such curve, though single readings can be large or run the other way.

SMILES	HP1b chromo inh	G9a inh	JMJD2A Tudor inh	PI5P4K alpha inh	BAZ2B block	L3MBTL1 block
Cc1nc(N)sc1C(=O)N1N=N1	6%	8.9µM*	?	3	-14%	2%
O=C(NCc1ccncc1)c1ccc(Oc2ccccc2)cc1	1%	15%	13µM*	?	-14%	-4%
COc1ccccc1N1CCN(CCCNC(=O)c2cnn(-c3ccccc3)c2C2CCN(C(=O)OC(C)(C)C)CC2)CC1	-14%	-9%[59 µM]	-26%	·	1%[57.1 µM]	·
COC(=O)C1C(=O)N2CCCSC2=C(C#N)C1c1cccs1 (stereo not given)	31%	?	-14%	·	-21%	3%
CSc1ccc(CNC(=O)c2sc3ncnc(N(C)C4CCCCC4)c3c2C)cc1	-8%	1%[59 µM]	-24%	·	-5%	·
Cc1ccc(S(=O)(=O)N/N=C/c2cccn2-c2ccc(Cl)cc2)cc1	?	110%[59 µM]	56µM*	-8	-2%	0%
COC(=O)C(C)Sc1nnc(-c2ccncc2)o1 (stereo not given)	36%	10%[12.7 µM]	-4%	·	-1%	2%[11.4 µM]
COC(=O)c1ccccc1NN=Nc1ccccc1[N+](=O)[O-]	·	·	·	-10	·	·
CCCC(=O)Nc1nnc(S(=O)(=O)N(C)Cc2ccc(Cl)cc2)s1	18%	-4%[59 µM]	-9%	·	-15%	·
CCN(CC(=O)Nc1ccc(NC(C)=O)cc1)C(=O)c1cccc(S(=O)(=O)N2CCc3ccccc3C2)c1	28%	3.2µM*	-6%	2	-6%	4%
CCCn1c(CN2CCN(c3ccc(OC)cc3)CC2)nc2c1c(=O)[nH]c(=O)n2C	23%	25µM*	-20%	·	-15%	·
COCC(=O)Nc1ccc(N2CCOCC2)c(S(=O)(=O)Nc2ccccc2OC)c1	?	·	-33%	?	·	-5%
CN(C)c1ccc(C(CNC(=O)c2ccccc2)c2c[nH]c3ccccc23)cc1 (stereo not given)	40µM*	8.9µM*	?	2	14µM*	?
O=C(Nc1ccccn1)Nc1cccs1	17%	56µM*	-18%	·	?	·
COc1ccc(C2/C=C\CN(C(=O)C3CC3)C(C)C(=O)N2Cc2ccc(F)cc2)cc1 (stereo not given)	50%	·	-22%	·	·	·
Cc1cccc(CC(=O)N2CC(=O)Nc3ccc(C)cc3C2c2ccc(F)cc2)c1 (stereo not given)	20%	7%[59 µM]	-23%	·	-1%	·
Cc1cc2c(n1-c1ccc(C(=O)O)cc1)CCCCC2	·	7.9µM*	·	·	13µM*	·
c1ccc(CN2CCC(N3CCC(N4CCCCCC4)CC3)CC2)cc1	-11%	45µM*	1.4µM*	2	?	-12%
Cc1ncc(CO)c(CNc2ccc(Oc3ccccc3)cc2)c1O	?	71µM*	?	-2	?	·
C(=N\n1cnnc1)/c1ccc(OCc2ccccc2)cc1	43%	2%[59 µM]	-2%	·	·	8%
O=C1C2=C(C(=O)c3ccccc31)C1O[C@](c3ccsc3)(Cc3ccccc31)O2	·	-38%[2.33 µM]	·	·	10µM*	·
O=C(CSc1nc2c(sc3ccccc32)c(=O)n1CCCN1CCCC1)NCC1CCCO1 (stereo not given)	26%	56µM*	3%	-2	-1%	·
COc1ccc(NC(=O)c2cc(-c3ccccc3O)no2)cc1	-16%	13µM*	?	·	-28%	·
